ELG1 DNA repair: qHTS screen for small molecules that inhibit ELG1-dependent DNA repair in human embryonic kidney (HEK293T) cells expressing luciferase-tagged ELG1. AID 504467, 2011. Potency, µM (highest dose often 46.1 µM), for the others: top-dose activity change, negative = inhibition, actives largely listed as inhibitors. HEK293T ELG1-luciferase reporter, luminescence, 16 h; DNA damage induced by 5-fluorouridine. hit rate 2.3% among 330,000; also: potency is read from the fitted curve at half-maximal effect; nearly all actives have a fitted effect of over 55% in size
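In this reporter screen, reduction of luminescence relative to DMSO vehicle indicated activity. Compounds and 5-fluorouridine were added together to 2,000 cells per well, incubated for 16 hr at 37 °C, then developed with ONE-Glo.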
Gal4-VP16 FLuc: VP16 counterscreen qHTS for inhibitors of ROR gamma transcriptional activity. Drosophila S2 Gal4-VP16 UAS-luciferase, luminescence, 20 h. Potency, µM (doses to about 53.6 µM), inactives show top-dose activity, negative = inhibition, usual class: inhibitors. hit rate 3.5% among 310,000;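 also: Gal4-VP16 expression switched on by copper sulfate through the metallothionein promoter; potency is read from the fitted curve at half-maximal effect; nearly all actives have a fitted effect of over 50% in size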
DT40 TDP1 CPT: qHTS for Inhibitors of human tyrosyl-DNA phosphodiesterase 1 (TDP1): qHTS in cells in presence of CPT. hit rate 12% among 420,000. Potency, µM (top dose mostly 46.2 µM), inactives show top-dose activity change, negative = growth inhibition, hits mostly inhibitors. chicken DT40 Tdp1-/-;hTDP1 cells + 20 nM CPT, ATP luminescence, 48 h; also: potency is read from the fitted curve at half-maximal effect; nearly all actives have a fitted effect of over 55% in size
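Chicken DT40 Tdp1-/- cells stably complemented with human TDP1 were seeded at 400 cells/well in medium containing 20 nM camptothecin, exposed to pin-transferred compounds, and grown at 37 °C for at least 48 hr. Viability was read as ATP luminescence.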
RORgamma inh: qHTS for inhibitors of ROR gamma transcriptional activity | Nuclear receptor ROR-gamma (Mus musculus), P51450 | Drosophila S2 Gal4-RORgamma UAS-luciferase reporter, 20 h | Potency, µM (series often up to 53.6 µM), inactives show top-dose activity change, negative = inhibition, usual class: inhibitors | hit rate 5.4% among 310,000 | AID 2551, 2010; also: potency is read from the fitted curve at half-maximal effect; nearly all actives have a fitted effect of over 60% in size
Target sequence (P51450 whole entry, looked up, the tested form may be a part): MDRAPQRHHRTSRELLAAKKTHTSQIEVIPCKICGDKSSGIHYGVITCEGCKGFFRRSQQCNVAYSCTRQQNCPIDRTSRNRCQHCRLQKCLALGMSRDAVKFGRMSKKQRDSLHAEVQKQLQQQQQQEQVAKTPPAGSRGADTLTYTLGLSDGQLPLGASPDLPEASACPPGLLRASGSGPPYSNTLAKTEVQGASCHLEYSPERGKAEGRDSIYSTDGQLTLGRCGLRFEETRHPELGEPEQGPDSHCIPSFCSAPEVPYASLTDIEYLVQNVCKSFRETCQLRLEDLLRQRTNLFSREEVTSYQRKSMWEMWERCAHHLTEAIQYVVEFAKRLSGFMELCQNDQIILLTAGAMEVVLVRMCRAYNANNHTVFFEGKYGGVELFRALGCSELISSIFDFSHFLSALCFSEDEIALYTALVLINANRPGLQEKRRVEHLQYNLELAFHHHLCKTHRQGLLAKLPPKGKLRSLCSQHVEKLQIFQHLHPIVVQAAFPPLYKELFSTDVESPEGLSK
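Stably transfected Drosophila Schneider cells are the test system, with ROR gamma fused to Gal4 and luciferase under UAS control; luminescence is read after 20 hr of 700 uM copper sulfate induction at ambient temperature.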
TDP1 cell noCPT: qHTS for Inhibitors of human tyrosyl-DNA phosphodiesterase 1 (TDP1): qHTS in cells in absence of CPT. DT40 Tdp1-/- hTDP1 cells, no CPT, ATP luminescence, 48 h. Potency, µM (doses to about 46.2 µM), inactives show top-dose activity change, negative = growth inhibition, actives largely listed as inhibitors. hit rate 15% among 420,000. AID 686978, 2013; also: potency is read from the fitted curve at half-maximal effect; nearly all actives have a fitted effect of over 55% in size
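Readout: luminescence from CellTiter-Glo after 30 min in the dark at RT. Cells: DT40 Tdp1-/- with stable hTDP1, 400/well. Exposure: compounds alone, ≥48 hr, 37 °C.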
IL1B secr inh: qHTS for Inhibitors of Inflammasome Signaling: IL-1-beta AlphaLISA Primary Screen; THP-1 LPS/ATP IL-1B secretion, AlphaLISA, 16 h; active compounds read low; activity change, % at 57.5 µM; hit rate 4.7% among 360,000; AID 743279, 2014; in the data active = activity change below about -50%; inconclusive = mostly about -30% to -49%
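THP-1 cells pretreated 1 hr with compounds (up to 57.5 uM final), then stimulated with LPS (250 ng/mL final) plus ATP (1.25 mM final); secreted IL-1B measured by AlphaLISA after 16 hr, decreased signal indicating inhibition.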
An asterisk follows results filed as active; ? = inconclusive; / = not tested or not shown; [ ] = remark or other dose. In the library only some 21% were active in any assay of this set; here they are far more common. Unless noted, calls follow the shape of the dose curve; as a rule, active = well fitted curve in the direction sought with a large enough effect; inconclusive = small, poorly fitted or top-dose-only effect, or another doubt; inactive = no such curve, though single readings can be large; an effect the other way counts as inactive or inconclusive. % is scaled to controls: 0 for no effect and ±100 for the full control effect.

SMILES | ELG1 DNA repair | Gal4-VP16 FLuc | DT40 TDP1 CPT | RORgamma inh | TDP1 cell noCPT | IL1B secr inh
c1ccc(-c2cccc(N3CCC4(CCNCC4)CC3)c2)cc1 | / | -20% | 9.2µM* | ? | 8.2µM* | /
COc1cccc(CNc2ncnc3cc(Cl)ccc23)c1 | ? | 5%[10 µM] | ? | ? | ? | -2
COc1ccc(N(CC(O)Cn2c(C)nc3ccccc32)S(=O)(=O)c2ccccc2)cc1 (stereo unspecified) | -13% | -8% | -26% | 25% | ? | 26
O=C(O)CC/C(=N\Nc1ccc(Cl)cc1)c1cccs1 | 12% | 18% | -10% | -9% | -14% | 7
Cc1ccc(N/N=C(/Sc2nnnn2-c2ccccc2)C(=O)c2ccccc2)cc1 | -1% | ? | 29µM* | 10µM* | ? | -10
O=c1c(N2CCOCC2)c(N2CCOCC2)c1=O | 15% | -1% | -6% | 30% | -4% | 0
Oc1c(CN2CCCC(C(F)(F)F)C2)cc(Cl)c2ccccc12 (stereo unspecified) | -13% | 2% | 18µM* | -20% | ? | -25
Cc1cc2nc(-c3nnnn3-c3c(C)cccc3C)c(=O)[nH]c2cc1C | / | / | ? | / | 16µM* | -1
CC(=O)Nc1cccc(NC(=O)CSc2ncc(C(=O)Nc3ccc(F)cc3)c(=O)n2C)c1 | ? | / | 15µM* | / | 12µM* | -100*
CCOC(=O)CNc1ncnc2c1nnn2C | / | / | 20% | / | -10% | /
Cc1ccc(C(=O)N2CCN(c3ncnc4c(C)csc34)CC2)cc1 | 2% | -18% | ? | ? | 16µM* | ?
O=C(CN1CCc2cc3c(cc2C1)OCCCO3)Nc1ccc(S(=O)(=O)N2CCCC2)cc1 | ? | -6% | ? | 8% | ? | 22
Cc1ccc(Cn2c(S(=O)(=O)O)nc3ccccc32)cc1 | 3% | -5% | -2% | -6% | -4% | 30
O=C(O)Cn1cc(C(=S)N2CCCCC2)c2ccccc21 | 0% | -14% | -2% | 5% | 8% | 8
O=C(/C=C/c1cccc(C(F)(F)F)c1)NNC(=O)c1ccncc1 | 2% | / | -18% | / | -7% | -18
CCCc1n(CC(O)COCC2CC=CCC2)c2ccccc2[n+]1C (stereo unspecified) | -11% | -5% | 8.2µM* | -18% | 10µM* | 7
C=COCC1CN2C(CCC(C)C2c2ccc(Br)cc2)C(=O)O1 (stereo unspecified) | / | 3%[10 µM] | / | -17%[10 µM] | / | /
Cc1ccc(S(=O)(=O)Oc2ccccc2/C=N/N=C(N)N)cc1 | -4% | -1% | ? | -4% | 18µM* | -127*
CC(C)(C)c1cc(C(c2cccnc2)N2CCN(CCO)CC2)cc(C(C)(C)C)c1O (stereo unspecified) | -2% | 18µM* | 1.5µM* | 13µM* | 2.3µM* | -102*
COc1ccc(N2CCN(CCS(=O)(=O)c3cc(Cl)ccc3Cl)CC2)cc1 | 5% | / | ? | / | ? | -16
COCC(=O)N1CCC2(CCCN(Cc3ccc(C#N)cc3)C2)CC1 | / | -6% | 4% | 2% | 0% | /
CCc1cccc(C)c1NC(=O)c1nc2ccccc2nc1N1CCCCC1 | / | / | ? | / | -50% | /
CC(/C=N/Nc1nnc2c(n1)[nH]c1ccccc12)=C\c1ccco1 | ? | -6% | 26µM* | -1% | ? | 31
Cc1scc(C(=O)N/N=C/c2ccc([N+](=O)[O-])o2)c1C | -1% | 7.1µM* | / | 4µM* | / | /
COc1ccc(OC)c(NC(=O)c2cnn(-c3ccc(C)cc3)c2C2CCNCC2)c1 | / | / | 21µM* | / | 26µM* | /
SMILES | ELG1 DNA repair | Gal4-VP16 FLuc | DT40 TDP1 CPT | RORgamma inh | TDP1 cell noCPT | IL1B secr inh
Nc1ccc(C(=O)Nc2cccc3ncccc23)cc1 | 12% | / | 5% | / | 2% | 34
Cc1ccc(C(C)C)c(OC/C(O)=C(\C#N)c2nc3ccccc3[nH]2)c1 | 16µM* | ? | 8% | 2.2µM* | ? | -5
CCOc1ccc(CCN2C(=S)N([C@@H](CC(C)C)CN3CCC[C@@H]3CN3C(=S)NC[C@@H]3CC(C)C)C[C@@H]2Cc2ccc(O)cc2)cc1 | / | / | 9.2µM* | / | 12µM* | /
CC1=NN(C(=O)c2csc(C)c2)C(O)(C(F)(F)F)C1 (stereo unspecified) | -2% | 5.6µM* | 0.13µM* | 3.5µM* | 0.13µM* | 13
COc1ccc(NC2C[C@H]3CCCC(=O)N4CC[C@@H](C2)[C@@H]34)cc1 (stereo partly specified) | / | 0% | / | -2% | / | /
Cc1c(CCOC(=O)CC23CC4CC(CC(C4)C2)C3)sc[n+]1CC(=O)c1ccc(Br)cc1 | / | -18% | ? | 10% | 26µM* | -61*
Cc1ccc(NC(=O)CSCC(=O)Nc2ccccc2N2CCCCC2)cc1 | -7% | / | ? | / | ? | -63*
CCc1nnc(NC(=O)CCC(=O)N2CCN(Cc3ccc(Cl)cc3)CC2)s1 | ? | -4% | 18µM* | 31% | 23µM* | 5
Nc1ccn([C@H]2CC[C@@H](CO)O2)c(=O)n1 | -6% | 6% | 7.5µM* | -1% | 11µM* | 2
COc1ccccc1C(CCNS(=O)(=O)c1ccc(C)cc1)c1ccco1 (stereo unspecified) | ? | -11% | ? | ? | ? | -4
CC1CCC(C(C)C)[C@H](O)C1 (stereo partly specified) | / | -13% | ? | 13% | 0% | /
COC(=O)[C@]1(C)CCC[C@@]2(C)C3CC[C@]4(OC(C)=O)C[C@@]3(CCC21)CC4=O (stereo partly specified) | ? | / | 21µM* | / | ? | 24
CCCS(=O)(=O)c1nc(S(=O)(=O)c2ccc(C)cc2)c(NC(C)c2ccccc2)s1 (stereo unspecified) | / | / | ? | / | 10µM* | /
CCCC(C)(C)C(=O)N1CCC1(C)C(=O)NS(=O)(=O)c1ccc(Cl)cc1 (stereo unspecified) | / | / | -28% | / | 2% | 33
COc1ccc2c(c1)CCC1C2=NN(/C(C)=C\C(C)=O)C1c1ccc(F)cc1 (stereo unspecified) | -17% | 4%[10 µM] | 18µM* | ? | ? | 6

Screening data as filed in PubChem BioAssay.
